Data: PubChem BioAssay (NCI)
Compounds without any hit were thinned out: in the full panel of roughly 83,000, 20% have a hit.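 Interpretation: 100, growth as untreated; towards 0, rising growth inhibition; 0, no net growth; 0 to -100, cell death. Compounds scoring below 10 were considered active.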 Activity calls are given as the source filed them.

What follows are compounds tested on LOX IMVI melanoma (assay: NCI-60 one-dose screen, 48 h (100 = growth as untreated, 0 = no growth, -100 = all killed)). Details: 10 µM unless noted.
Experimental: Growth inhibition of the LOX IMVI human tumor cell line is measured as a screen for anti-cancer activity. Cells are grown in 96 well plates and exposed to the test compound for 48 hours. Compounds are tested at a single concentration, which is 10^-5 M for most compounds. The reported endpoint is percent growth (GI% or GIPRCNT), where numbers from 0 - 100% represent growth inhibition, and numbers from -100% - 0 represent cell death. For example, a value of 40 represents 60% growth inhibition. A value of 0 means no net growth occurred over the course of the experiment. A value of -40 indicates 40% of cells at the beginning of the experiment died by the end of the experiment. A value of -100 means all cells are dead at the end of the experiment.
NCI-60 Human Tumor Cell Lines Screen was performed using the standard one-dose NCI protocol, which is described in more detail at https://dtp.cancer.gov/discovery_development/nci-60/default.htm.
Compounds with GIPRCNT values below 10 were considered active. Activity score was based on GIPRCNT using the following formula: […]
Score is 0 for GIPRCNT values of 100 or above, 50 for GIPRCNT values of 0, and 100 for GIPRCNT values of -100.

Structure (SMILES) | growth
Clc1ccc(-c2cnc3c(-c4ccnc(N5CCNCC5)c4)cnn3c2)cc1 | -80.9% (active)
Cc1ccc(Nc2cccc3ccccc23)cc1 | 79.9% (inactive)
O=[N+]([O-])c1ccc(N/N=C\c2ccc(O)cc2O)nc1 | 24.7% (inactive)
COc1ccc(-c2cc(C(=O)Nc3ccc(Br)cc3)nc3[nH]c(=O)sc23)cc1 | 36.7% (inactive)
c1cc2c(cc1-c1cnc3nonc3n1)OCO2 | 84.9% (inactive)
COc1cccc(/C=N\Nc2ccc([N+](=O)[O-])cn2)c1O | 36.9% (inactive)
Clc1ccc(C2=NN[C@H](c3cn(-c4ccccc4)nc3-c3ccccc3)C2)cc1 | 49.7% (inactive)
N/C(=N\OC(=O)c1ccccc1)C(Cc1ccccc1)C(=O)NOC(=O)c1ccccc1 (stereo not given) | -81.2% (active)
O=C(CCCCCCN1CC(=O)N2[C@@H](c3ccc(Cl)c(Cl)c3)c3[nH]c4ccccc4c3C[C@H]2C1=O)NO | -55.2% (active)
CCN(CC)c1ccc(/C=N/NC(=O)C[N+](C)(C)C)cc1 | 97% (inactive)
CC(C)(C)OC[C@@H]1N=C(c2ccc(Br)cc2)Nc2nc3ccccn3c2C1=O | 58.7% (inactive)
C[C@H](NC(=O)c1snnc1C1CC1)c1c(F)cccc1Cl | 93.9% (inactive)
CC(C)CCSc1nc(-c2ccc(F)cc2)c(C#N)c(N2CCN(C)CC2)n1 | 77.6% (inactive)
COc1cc(Nc2ncccc2/C=C/C(=O)c2cc(OC)c(OC)c(OC)c2)cc(OC)c1OC | 17.1% (inactive)
CC(=O)Nc1c(Br)cc2c(c1Br)Cc1cc(Br)ccc1-2 | 20.7% (inactive)
CCN(CC)CCCC(C)Nc1c(-c2ccccc2)cnc2cc(Cl)ccc12 (stereo not given) | 19.2% (inactive)
O=C(/C=C/c1cn(-c2ccccc2)nc1-c1ccccc1)OCc1cn(-c2cccc([N+](=O)[O-])c2)nn1 | 90.1% (inactive)
COC1(OC)C2(Cl)CCC1(Cl)C(Cl)=C2Cl | 94.2% (inactive)
CNC1=C([N+](=O)[O-])C(c2ccccc2O)C(C#N)=C(c2cccs2)O1 (stereo not given) | 87.3% (inactive)
COc1ccc(-c2cc(C(=O)Nc3ccc(C)cc3)nc3[nH]c(=O)sc23)cc1 | 77.7% (inactive)

Structure (SMILES) | growth
COc1ccc2c(c1)OC1=C(C(=O)OC1)C2c1cc(OC)c2c(c1)OCCO2 (stereo not given) | 21.3% (inactive)
C=C1C(=O)O[C@H]2[C@H]1CC/C(COC(=O)NCc1cn(C)c3ccccc13)=C\CC[C@@]1(C)O[C@@H]21 | -65% (active)
O=C(O)CSc1ccc(NCc2oc(CO)cc(=O)c2O)cc1 | 91.7% (inactive)
CCNCCCn1c2c(c3ccc(Cl)cc3c1=O)C(=O)c1cc(OC)cnc1-2 | -71.1% (active)
CCN1CCN(Cc2ccc(NC(=O)Nc3ccc(-n4ccc5c(NC(=O)c6ccccc6)nccc54)cc3)cc2C(F)(F)F)CC1 | -84.5% (active)
O=C(Nc1ccc(Br)cc1)Nc1cccc(Br)c1 | 33% (inactive)
CCNC(=O)c1ccc2c(c1)nc(-c1ccc(Cl)cc1)n2-c1cc(C(C)(C)C)[nH]n1 | 33.1% (inactive)
C=CCN1C(=O)/C(=c2\sc3n(c2=O)C2C(NN=3)N(CC)C(=O)N2CC)c2ccccc21 (stereo not given) | 28.9% (inactive)
O=C(O)c1ccccc1Oc1cc(-c2ccco2)nc(OCCN2CCOCC2)n1 | 99.5% (inactive)
COc1ccc(NC(=O)Cn2c(=O)sc3c(-c4ccc(Cl)cc4)cc(-c4ccc(Cl)cc4)nc32)cc1 | 91.1% (inactive)
O=C(c1ccccc1)C(CCc1ccccn1)CCc1ccccn1 | 95.8% (inactive)
O=c1c2cc(Cl)ccc2oc2ccc(OCCCCCN3CCCCC3)cc12 | -6.06% (active)
O=C(Nc1ccncc1)C(=O)c1cn(S(=O)(=O)c2cccc(Cl)c2F)c2ccccc12 | 51.3% (inactive)
CC(C)CCSc1nc(Nc2ccccc2)c(C#N)c(-c2ccc(F)cc2)n1 | 60.4% (inactive)
CN(C)c1nc(-c2cccs2)n2nc(-c3ccc(Cl)cc3)cc2n1 | 26.5% (inactive)
O=S1(=O)NCCN1CCNc1nccc(-c2c(-c3cccc(O)c3)nc3sccn23)n1 | 55% (inactive)
CCCCCCCCCCCCCC1=NC(C)(C)CN1C(C)C | -74.1% (active)
CN(C)c1nc(-c2cccs2)n2nc(-c3ccco3)cc2n1 | 77.6% (inactive)
O=C(/C=C/c1ccccc1)c1c[nH]c2ccccc2c1=O | -32.6% (active)
COc1cc(/C=C\c2cc(/C=C\c3ccc(O)c(OC)c3)n(C(=O)Nc3ccc(C(F)(F)F)cc3)n2)ccc1O | 9.11% (active)
